The source of these data is PubChem BioAssay (NCI).

This is part of a sample that, as a whole, favours compounds with a hit. Of some 83,000 tested, about 20% had one in any assay.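 Cells were grown in 96-well plates and exposed to the test compound at a single concentration for 48 hours; results are reported as percent growth, with values below 10 considered active.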 Unmarked numbers belong to inactive results. Activity calls are given as the source filed them.

This experiment concerns MDA-MB-468 breast. Put plainly: NCI-60 one-dose screen, 48 h (100 = growth as untreated, 0 = no growth, -100 = all killed). The note with it: 10 µM unless noted.
Consider `O=C(c1ccccc1)c1c(/C=C/c2ccc(Cl)cc2)nc2ccccc2c1/C=C/c1cccs1`, for which the growth was 94.3%.

For the molecule `COc1ccc(-c2cc(-c3cn(-c4cccc(Cl)c4)nc3-c3ccc(OC)cc3)on2)cc1`, the growth is 88.9%.

Turning to `FC(F)(F)c1ccc2c(Nc3cccc(C4CC(c5ccccc5)=NN4c4ccc(Cl)cc4)c3)ccnc2c1` (stereo not given), the growth was 47.4%.

`O=C(CCl)Nc1ccc2c(Nc3cc(O)ccc3Cl)ncnc2c1`: the growth was -61.7% (active).

Take `O=S(=O)(NCCNc1cc(-c2c(-c3cccc(O)c3)nc3sccn23)ccn1)c1ccc(Br)cc1`: the growth is 47.7%.

Regarding `COc1ccc(C2CC(c3ccc(Cl)cc3)=NN2/C=C2\SC(=S)N(NC(=O)Cc3ccccc3Nc3c(Cl)cccc3Cl)C2=O)cc1` (stereo not given), the growth is 75.2%.

On to `CCC(C)N(c1ccc(Cl)cc1)c1nc(-c2ccc(Br)cc2)cs1` (stereo not given), for which the growth is 95.7%.

Turning to `C/C=C/C1OCC(CC)C(CCC)O1` (stereo not given), the growth is 122%.

Consider `CC/C=C(\C)C(CCC)(CN=O)C(=O)OCC` (stereo not given), for which the growth is 113%.

For the molecule `OC1CCCc2ccccc21` (stereo not given), the growth was 97.4%.

For `N#C/C(=C\c1ccc(-c2cc(C(F)(F)F)ccc2Cl)o1)c1nc(-c2ccco2)cs1`, the growth is -3.16% (active).

As for `O=C(OCC(O)C(=O)NC12CC3CC(CC(C3)C1)C2)c1cccc(Br)c1` (stereo not given), the growth was 99.9%.

Consider `COCCCNc1nc(NC(=O)c2ccc(F)cc2C)cc(-c2cccnc2)n1`, for which the growth is 111%.

For `CNc1ccccc1C(=O)N/N=C/C=C/c1ccccc1`, the growth is 19.8%.

For the molecule `CC(C)=C1CCC(C)C/C1=N\N=C(N)N` (stereo not given), the growth is 101%.

With `O=C(/C=C/c1ccc(C(F)(F)F)cc1)Nc1ccc(C=C2c3ccccc3C(=O)c3ccccc32)cc1`, the growth was 33.5%.

As for `COc1cc(NC(N)=NCCC(C)(C)Oc2ccc(C(F)(F)F)cc2)ncc1C#N`, the growth was -84.4% (active).

For `O=c1[nH]c(-c2ccccn2)nc2sc3c(c12)CCCCC3`, the growth is 50%.

As for `CNCC[C@H](Oc1cccc2ccccc12)c1cccs1`, the growth is 82%.

Regarding `Cc1c(-c2ccccc2)[nH]c2ccccc12`, the growth is 88.1%.

For the molecule `CCN1CC2=C(Nc3nc(SC)[nH]c(=O)c3C2c2cc(OC)c(OC)c(OC)c2)/C(=C/c2cc(OC)c(OC)c(OC)c2)C1` (stereo not given), the growth is 95.8%.

For `Cn1c2ccccc2c2c3c(c4c5ccccc5n(C)c4c21)C(=O)OC3`, the growth was 101%.

As to `Cc1cc(N/N=C/c2nc(-c3ccccc3)oc2C)c2cc(Br)ccc2n1`, the growth was 35.7%.

Regarding `c1ccc(-c2ccc(-c3nc4ccccc4[nH]3)cc2)cc1`, the growth was 87%.

Consider `CCN1C2CCC1/C(=C\c1ccc(F)cc1)C(=O)/C2=C/c1ccc(F)cc1`, for which the growth is 11.1%.

With `CC1=NN(c2cccc(Cl)c2)C(=O)/C1=C\C=C\c1ccccc1`, the growth is 9.96% (active).

For the molecule `CCN(CC)c1ccc2nc3c4ccccc4c(=O)cc-3n(-c3ccccc3)c2c1`, the growth is -17.5% (active).

For the molecule `CC(=O)OCC(=O)[C@@]1(O)CC[C@H]2[C@@H]3CC(=C(Br)Br)C4=CC(=O)CC[C@]4(C)[C@H]3C(=O)C[C@@]21C`, the growth was 79.1%.

As for `Cc1ccccc1COc1ccc(-c2ccnn2-c2ccc(Cl)cc2)cc1`, the growth is 41.1%.

As to `Cc1cc(Cl)nc(N(CCCNc2ccnc3cc(Cl)ccc23)Cc2cccs2)n1`, the growth is -30.1% (active).

As to `CC1CCCC(CC(N)=O)CC1` (stereo not given), the growth is 97.9%.

Turning to `O=C1c2c(c3c4cc(Br)ccc4[nH]c3c3ccc4ccccc4c23)C(=O)N1CCN1CCNCC1`, the growth is 79.6%.

As to `Cn1c(=O)c2nc(SCc3ccccc3)n(C)c2n(C)c1=O`, the growth is 103%.

`O=C(Cn1c2c(c3ccccc31)CCCC2)Nc1ccc(-c2nc3ccccc3s2)cc1`: the growth was -19.5% (active).

`O=C1C=CC(=Nc2cc(Br)c(O)c(Br)c2)C=C1`: the growth is 51.4%.

As for `N#C/C(=C\c1ccc(-c2ccc(Cl)c(Cl)c2)o1)C(=O)Nc1ncc(Cc2ccc(Cl)cc2)s1`, the growth is 22.1%.

Consider `COc1ccc(OCC(=O)Nc2ccc(-c3nc4ccccc4s3)cc2C)cc1`, for which the growth is 7.38% (active).

Regarding `CCOC(=O)c1cn2c3c(cc(F)cc3c1=O)C(CC)c1ccccc1C2` (stereo not given), the growth is 99.4%.

In the case of `Cc1nc2ccccc2c(/C=C/c2ccc(Cl)cc2)c1C(=O)/C=C/c1ccc(F)cc1`, the growth was -16.5% (active).

Turning to `CC(Cc1cccc(C(F)(F)F)c1)NCCOC(=O)c1ccccc1` (stereo not given), the growth was 107%.
